From PubChem BioAssay AID651812 (National Center for Advancing Translational Sciences (NCATS), 2012)
The campaign covered roughly 2,100 compounds. About 650 (31%) were called active. Another 16% or so got no clear call; they are omitted. Some of the results follow. Unmarked numbers belong to inactive results. Calls follow the shape of the dose curve; as a rule, active = well fitted inhibition curve with a large enough effect; inconclusive = small, poorly fitted or top-dose-only effect; inactive = flat fitted curve, though single readings scatter.

Assay: qHTS for inhibitors of Vif-A3G interactions: Cherry picks; also: nearly all actives have a fitted effect of over 80% in size; as to activity, negative = fluorescence increase: % of control where 0% means no effect
Details: HeLa A3G-eYFP + Vif (tagged APOBEC3G with the HIV-1 protein that degrades it), 24 h; Potency: eYFP fluorescence increase; series mostly up to 36.9 µM; activity, negative = fluorescence increase: at the top concentration
Source text: The recent discovery and characterization of host restriction factors, which provide a potent defense to invading retroviruses, has provided new targets for antiviral drug development. APOBEC3G (A3G) and APOBEC3F (A3F) are potent cytidine deaminases that block HIV-1 replication; HIV-1 expresses the Vif protein, which counteracts A3G and A3F by binding to them and inducing their proteasomal degradation. The Vif-A3G and Vif-A3F interactions provide two potential targets for development of small molecules which can interfere with the ability of Vif to degrade A3G or A3F. […] To identify inhibitors that can interfere with Vif mediated degradation of A3G and A3F, we have developed Hela cell lines that stably express A3G or A3F tagged with eYFP at the C-terminal end (A3G-eYFP or A3F-eYFP, respectively) and Vif. In the absence of an inhibitor, Vif induces degradation of A3G-eYFP and A3F-eYFP, and the cells are not fluorescent. In the presence of an inhibitor, it is expected that Vif will be unable to degrade A3G-eYFP and/or A3F-eYFP, resulting in an increase in yellow fluorescence. In this assay, Vif A3G was screened against the cherry picks ordered from the MLSMR. NIH Chemical Genomics Center [NCGC] NIH Molecular Libraries Probe Centers Network [MLPCN] MLPCN Grant: MH093245 Assay Submitter (PI): Vinay Pathak, National Cancer Institute
A3G-Vif cells were harvested from T225 flask and resuspended in phenol free OPTI-MEM medium with 5% FBS. Then 5 uL of 140,000 cells/mL resuspended cells was dispensed into each well of low base Aurora COC 1,536-well plates (black walled, clear bottom) using a Multidrop Combi dispenser. After overnight culture at 37 deg C with 5% CO2, a total of 23 nL of compounds at 5 selected concentrations from the NPC or positive control (2 mM stock of MG132) in DMSO was transferred to each well of the assay plate using a pintool (Kalypsys, San Diego, CA), and the plates were further incubated at 37 deg C with 5% CO2 for 24 hours. After that, the plates were measured on Acumen Explorer (TTP Lab Tech). The fluorescence was detected by 488 nm/Ex and […].
Potency is read from the fitted curve at half-maximal effect.

Compound | activity, negative = fluorescence increase | Potency
COc1cccc(-c2ccc3c(N)c(C(=O)c4ccc(Br)cc4)sc3n2)c1 |  | 16.4 µM (active)
CC(=O)Nc1ccc(S(=O)(=O)Nc2nc3ccccc3nc2Nc2ccc3ccccc3c2)cc1 | -25.1% [at 46.1 µM] | 
O=c1[nH]c(/C=C/c2cccc3ccccc23)nc2ccccc12 |  | 18.4 µM (active)
CC(=O)Nc1sc(/C(C#N)=C/c2ccc(Cl)c(Cl)c2)nc1-c1ccc(C)cc1 |  | 5.8 µM (active)
Cc1ccc(-c2nc3sc(C#N)c(N)n3c(=O)c2C#N)cc1 |  | 18.4 µM (active)
COC(=O)c1[nH]c2c(c1C(=O)OC)CCc1ccccc1-2 | -19.5% [at 46.1 µM] | 
COc1ccc(OC)c(NS(=O)(=O)c2ccc(Cl)s2)c1 | -0.929% | 
CC[n+]1c(/C=C/Nc2ccccc2)oc2ccccc21 |  | 14.6 µM (active)
CC1(C)Cc2nc3sc4c(=O)n(CC(=O)NCc5ccccc5)cnc4c3cc2CO1 | -5.27% | 
O=[N+]([O-])/C=C\c1ccc(N2CCCC2)c(F)c1 | -7.46% [at 46.1 µM] | 
COc1cc(/C=C2\SC(=S)N(NC(=O)c3ccc(O)c(OC)c3)C2=O)ccc1O |  | 13 µM (active)
CC(C)CN(CC(C)C)c1ccc(/C=C/c2ccnc3ccccc23)cc1 |  | 23.1 µM (active)
COc1ccc(N/C=C/C(=O)c2sc(-c3ccccc3)nc2C)cc1 | -3.35% | 
CC[n+]1cc(C)ccc1/C=C/c1ccc(N(C)C)cc1 |  | 14 µM (active)
O=c1oc2c3c4c(cc2c(C(F)(F)F)c1CCN1CCOCC1)CCCN4CCC3 |  | 7.31 µM (active)
CCc1ccc(C2=NN(S(C)(=O)=O)C(c3cccs3)C2)cc1 (stereo not given) |  | 25 µM (active)
CCOc1ccc(C(=O)COC(=O)Cc2n[nH]c(=O)c3ccccc23)cc1 | -3.45% | 
CC(C)C1C(=O)N(Cc2cn(CCC3OCCCO3)nn2)CCS(=O)(=O)N1Cc1ccc(-c2cccc(CO)c2)cc1 (stereo not given) | -11.4% | 
COc1ccc2nc3ccccc3nc2c1NC(=O)c1ccc(Cl)cc1 |  | 20.6 µM (active)
Cc1cc(C)c[n+](-c2nc3ccccc3nc2[N-]S(=O)(=O)c2ccc(Br)s2)c1 |  | 18.4 µM (active)
Cc1cc(C)c(N2C(=O)CC(Sc3ccccc3N)C2=O)c(C)c1 (stereo not given) | 2.27% | 
Cc1cccc(C=Nc2ccccc2C(N)=O)c1 | 3.09% | 
COc1cc(OC)c(C2Nc3cccc4cccc(c34)N2)c(OC)c1 | 6.18% [at 46.1 µM] | 
O=c1cc(-c2ccccc2)[nH]c2ccccc12 | -0.648% | 
CC(C)N1CCc2c(sc(NC(=O)c3ccc(S(=O)(=O)N4CCOCC4)cc3)c2C#N)C1 |  | 20.6 µM (active)

Compound | activity, negative = fluorescence increase | Potency
Cc1ccc2nc3sc(C(=O)N4CCCc5ccccc54)c(N)c3cc2c1 |  | 14 µM (active)
COc1ccc(NC(=O)C2(C)Cc3c(-c4ccc5c(c4)OCO5)ccnc3O2)cn1 (stereo not given) | -0.638% | 
COc1ccccc1-c1cc(NC=O)c2ncc(-c3ccc(S(C)(=O)=O)cc3)n2c1 | -10% | 
CCN1C(=O)/C(=C/C=C2\N(CC)c3cc(S(=O)(=O)N(C)C)ccc3N2c2ccccc2)SC1=S |  | 4.44 µM (active)
NC(=O)c1ccc(Cn2c(C(=O)c3cc(Cl)c(N)c(Cl)c3)c3ccccc3[n+]2[O-])cc1 | -3.16% | 
N#Cc1ccc(-c2cccnc2)nc1SCC(=O)c1ccccc1 |  | 16.4 µM (active)
Cc1ccc2c(CC(=O)NCc3ccco3)coc2c1C | -4.36% | 
COc1ccccc1Nc1c2c(nc3ccc(NC(=O)c4ccc(N(C)C)cc4)cc13)CCCC2 | -3.16% [at 46.1 µM] | 
Cc1ccc(/C=N/NC(=O)CCCOc2ccc(Cl)cc2Cl)cc1 | 5.73% | 
COc1cccc(N2CCN(Cc3nc4scc(-c5ccccc5)c4c(=O)[nH]3)CC2)c1 | -19.9% | 
CC1(C(=O)NCc2ccco2)Cc2c(-c3cccc(C(N)=O)c3)ccnc2O1 (stereo not given) | -3.61% | 
COc1ccc(-c2nnc(SCC(=O)NCc3ccccc3)nc2-c2ccc(OC)c(OC)c2)cc1OC | -10.7% [at 46.1 µM] | 
COc1cc(OC)c(OC)cc1/C=C1\Oc2cc(OCC(=O)N3Cc4ccccc4C[C@H]3C(=O)O)ccc2C1=O |  | 4.11 µM (active)
Cn1cccc1/C=C1\SC(=Nc2ccccc2)NC1=O | -0.492% | 
Cc1ccc(NC(=O)/C=C/c2ccc([N+](=O)[O-])s2)cc1 |  | 7.31 µM (active)
COc1ccc(OC)c(/C=C/c2nc3ccccc3[nH]c2=O)c1 |  | 18.4 µM (active)
Nc1c(C(=O)Nc2ccccc2F)sc2nc(-c3ccco3)ccc12 |  | 23.1 µM (active)
NC(=O)c1ccc(NC(=O)C#Cc2ccccc2)cc1 | -1.03% | 
COc1ccc(N=Cc2c(O)c3ccccc3n2C(C)=O)cc1 |  | 18.4 µM (active)
CCN(CC)c1ccc(/C=C/c2ccccn2)cc1 |  | 14.6 µM (active)
Cc1[nH]c2ccccc2c1/C=C/C(=O)c1ccccc1 |  | 23.1 µM (active)
N#C/C(=C\c1ccccc1[N+](=O)[O-])C(=O)NCc1ccccc1 | 0.838% [at 46.1 µM] | 
Cn1c(=O)c(N)c2c3c(c(Br)ccc31)C(=O)c1ccccc1-2 |  | 2.91 µM (active)
O=C(CN1C(=O)S/C(=C\c2cc(Cl)c(O)c(Cl)c2)C1=O)Nc1ccccc1 |  | 20.6 µM (active)
Cc1ccc(/C=N/NC(=O)C2COc3ccccc3O2)s1 (stereo not given) | -6.59% | 
